# Test results published in the supplement of paper PMC10849652.
# The full data set covers some 8,800 targets. This sample favours those with a hit. About 0.5% of all pairs of compound and target were hits. Unmarked numbers belong to inactive results.
# Key:
# Assay in all cases: log2 fold change, soluble protein after heating vs DMSO (PISA); higher = thermal stabilisation; K562 lysate, 10 uM; active = over 0.2 and 3.5 SD of the protein, either way, in both replicates (recomputed)
# [1] = compound: C1=CC=C(C=C1)[C@H](COC2=CC3=C(C=C2)NC(=O)N3)NC(=O)C4=CC=CN(C4=O)CC5=CC(=C(C=C5)F)F
# Method in brief: (§1)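 K562 pellets were dounce-homogenised in PBS pH 7.4 with 1 mM MgCl2, and the crude extract at 1 mg/mL protein was treated with 10 μM compound for 30 min. Aliquots were heated for 3 min across 48°C-58°C, pooled, and brought to 0.5% NP-40 at 4°C; soluble protein was the supernatant after 21,000xg for 90 min. Soluble protein was quantified by TMTpro 16plex LC-MS/MS with channel sums equalised, and reported as log2 fold change in thermal stability against DMSO controls, with values from duplicates.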
# [2] = compound: CC1=C(SC2=C1C(=N[C@H](C3=NN=C(N32)C)CC(=O)N)C4=CC=C(C=C4)Cl)C
# Method in brief: as §1
# [3] = compound: CC1=C2C(=CC=C1)N=C(N(C2=O)C3=CC=CC=C3C)CN4C=NC5=C(N=CN=C54)N
# Method in brief: as §1
# [4] = compound: Cc1sc2c(c1C)C(c1ccc(Cl)cc1)=N[C@@H](CC(=O)OC(C)(C)C)c1nnc(C)n1-2
# Method in brief: as §1
# [5] = compound: c1ccc([C@@H]2C[C@H]2NC2CCNCC2)cc1
# Method in brief: as §1
# Chain of UniProt P35250 (P35250 whole entry, looked up): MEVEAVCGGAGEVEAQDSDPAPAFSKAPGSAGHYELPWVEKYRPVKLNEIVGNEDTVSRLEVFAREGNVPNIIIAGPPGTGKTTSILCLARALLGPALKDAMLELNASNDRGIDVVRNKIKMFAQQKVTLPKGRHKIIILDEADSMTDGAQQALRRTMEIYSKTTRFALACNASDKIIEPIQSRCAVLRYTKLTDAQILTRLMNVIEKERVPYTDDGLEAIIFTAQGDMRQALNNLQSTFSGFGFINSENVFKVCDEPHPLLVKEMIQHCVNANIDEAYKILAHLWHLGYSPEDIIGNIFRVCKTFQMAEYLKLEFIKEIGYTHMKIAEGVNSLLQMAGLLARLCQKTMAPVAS
# Chain of UniProt Q9UQR0 (Q9UQR0 whole entry, looked up): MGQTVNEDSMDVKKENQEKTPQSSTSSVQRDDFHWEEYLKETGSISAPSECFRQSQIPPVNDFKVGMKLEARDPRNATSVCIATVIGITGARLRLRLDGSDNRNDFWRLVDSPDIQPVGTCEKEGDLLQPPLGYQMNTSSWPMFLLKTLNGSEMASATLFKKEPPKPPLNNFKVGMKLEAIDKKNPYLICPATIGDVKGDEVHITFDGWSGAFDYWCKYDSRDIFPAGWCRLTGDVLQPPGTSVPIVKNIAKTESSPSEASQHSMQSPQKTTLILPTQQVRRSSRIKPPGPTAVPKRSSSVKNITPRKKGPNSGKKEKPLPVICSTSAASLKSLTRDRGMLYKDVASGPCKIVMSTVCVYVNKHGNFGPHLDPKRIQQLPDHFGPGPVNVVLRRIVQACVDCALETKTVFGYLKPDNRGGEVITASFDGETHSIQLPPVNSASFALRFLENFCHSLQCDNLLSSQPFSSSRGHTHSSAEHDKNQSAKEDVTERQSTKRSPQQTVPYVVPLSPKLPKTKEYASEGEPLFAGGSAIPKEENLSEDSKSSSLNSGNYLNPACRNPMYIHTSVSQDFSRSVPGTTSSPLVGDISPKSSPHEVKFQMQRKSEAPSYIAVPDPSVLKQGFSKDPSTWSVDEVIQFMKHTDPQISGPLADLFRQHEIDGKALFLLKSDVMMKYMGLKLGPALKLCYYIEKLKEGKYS
# Chain of UniProt P47736 (P47736 whole entry, looked up): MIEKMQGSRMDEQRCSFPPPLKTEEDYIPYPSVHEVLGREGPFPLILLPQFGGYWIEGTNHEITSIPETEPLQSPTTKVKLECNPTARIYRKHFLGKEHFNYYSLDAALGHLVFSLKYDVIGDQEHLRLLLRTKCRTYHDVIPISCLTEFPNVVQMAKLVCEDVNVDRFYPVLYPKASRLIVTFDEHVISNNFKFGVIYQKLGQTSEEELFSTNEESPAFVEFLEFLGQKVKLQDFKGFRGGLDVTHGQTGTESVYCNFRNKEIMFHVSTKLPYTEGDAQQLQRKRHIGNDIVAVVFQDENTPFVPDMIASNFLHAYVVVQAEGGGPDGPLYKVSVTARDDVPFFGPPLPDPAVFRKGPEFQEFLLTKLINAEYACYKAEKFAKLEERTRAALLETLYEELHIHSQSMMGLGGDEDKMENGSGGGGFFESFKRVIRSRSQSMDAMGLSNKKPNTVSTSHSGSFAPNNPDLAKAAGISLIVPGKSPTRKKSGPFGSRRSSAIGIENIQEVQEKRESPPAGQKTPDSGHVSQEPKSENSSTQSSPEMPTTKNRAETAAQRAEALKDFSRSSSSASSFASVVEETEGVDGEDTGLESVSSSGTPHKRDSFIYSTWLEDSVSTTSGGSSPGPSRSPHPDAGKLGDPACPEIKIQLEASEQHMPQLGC
# Chain of UniProt Q5HYI8 (Q5HYI8 whole entry, looked up): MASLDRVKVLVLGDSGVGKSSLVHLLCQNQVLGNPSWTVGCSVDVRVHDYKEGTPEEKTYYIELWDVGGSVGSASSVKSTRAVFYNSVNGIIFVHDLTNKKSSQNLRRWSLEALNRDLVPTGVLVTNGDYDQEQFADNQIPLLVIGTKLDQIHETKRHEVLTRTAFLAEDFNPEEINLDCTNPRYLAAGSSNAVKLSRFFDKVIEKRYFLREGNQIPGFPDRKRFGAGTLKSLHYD
# Chain of UniProt Q15283 (Q15283 whole entry, looked up): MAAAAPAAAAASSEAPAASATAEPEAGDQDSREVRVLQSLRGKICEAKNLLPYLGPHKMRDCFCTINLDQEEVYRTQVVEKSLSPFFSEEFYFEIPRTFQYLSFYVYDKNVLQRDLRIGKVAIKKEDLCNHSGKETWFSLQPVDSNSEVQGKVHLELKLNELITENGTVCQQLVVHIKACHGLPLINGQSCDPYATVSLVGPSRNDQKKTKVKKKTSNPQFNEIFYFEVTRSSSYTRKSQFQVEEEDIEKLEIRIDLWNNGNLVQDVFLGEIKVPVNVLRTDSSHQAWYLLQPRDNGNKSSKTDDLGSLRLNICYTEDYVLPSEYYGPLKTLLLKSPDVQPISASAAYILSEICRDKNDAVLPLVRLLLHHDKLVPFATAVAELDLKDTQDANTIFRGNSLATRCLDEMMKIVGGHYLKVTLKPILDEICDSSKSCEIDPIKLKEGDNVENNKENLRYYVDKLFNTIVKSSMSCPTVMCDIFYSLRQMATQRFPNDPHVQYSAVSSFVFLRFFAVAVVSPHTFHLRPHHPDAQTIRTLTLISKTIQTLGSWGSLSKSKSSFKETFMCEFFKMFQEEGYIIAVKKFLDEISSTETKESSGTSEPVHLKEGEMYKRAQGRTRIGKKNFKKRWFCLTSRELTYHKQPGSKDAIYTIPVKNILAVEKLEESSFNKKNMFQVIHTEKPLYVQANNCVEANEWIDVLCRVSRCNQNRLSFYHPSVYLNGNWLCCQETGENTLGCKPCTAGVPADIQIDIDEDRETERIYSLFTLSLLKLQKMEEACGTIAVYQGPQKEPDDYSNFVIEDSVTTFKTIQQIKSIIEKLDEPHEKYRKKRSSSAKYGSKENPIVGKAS
# Chain of UniProt Q9BVS4 (Q9BVS4 whole entry, looked up): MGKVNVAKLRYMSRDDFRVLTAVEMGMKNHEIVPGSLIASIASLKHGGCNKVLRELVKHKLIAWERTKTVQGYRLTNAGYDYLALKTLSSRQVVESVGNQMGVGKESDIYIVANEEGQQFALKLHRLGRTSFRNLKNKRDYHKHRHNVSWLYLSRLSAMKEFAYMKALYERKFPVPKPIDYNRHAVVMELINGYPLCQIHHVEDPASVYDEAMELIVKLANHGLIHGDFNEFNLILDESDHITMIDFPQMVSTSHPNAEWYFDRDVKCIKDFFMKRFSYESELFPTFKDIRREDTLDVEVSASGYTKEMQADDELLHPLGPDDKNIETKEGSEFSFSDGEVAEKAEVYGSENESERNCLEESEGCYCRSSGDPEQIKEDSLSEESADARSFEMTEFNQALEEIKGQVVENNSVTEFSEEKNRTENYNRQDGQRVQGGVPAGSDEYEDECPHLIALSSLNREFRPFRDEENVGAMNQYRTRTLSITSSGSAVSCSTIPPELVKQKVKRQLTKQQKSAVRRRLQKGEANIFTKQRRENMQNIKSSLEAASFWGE
# Chain of UniProt O43502 (O43502 whole entry, looked up): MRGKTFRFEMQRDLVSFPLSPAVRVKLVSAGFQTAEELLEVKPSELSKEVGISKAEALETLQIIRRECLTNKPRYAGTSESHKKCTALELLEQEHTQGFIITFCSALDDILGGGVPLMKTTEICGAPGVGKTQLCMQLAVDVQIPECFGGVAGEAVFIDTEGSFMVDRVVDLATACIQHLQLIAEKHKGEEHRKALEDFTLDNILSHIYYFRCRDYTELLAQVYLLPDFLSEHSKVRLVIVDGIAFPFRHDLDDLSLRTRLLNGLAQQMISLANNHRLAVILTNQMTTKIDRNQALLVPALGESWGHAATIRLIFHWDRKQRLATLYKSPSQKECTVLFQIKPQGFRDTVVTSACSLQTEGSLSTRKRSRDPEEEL
# Chain of UniProt P55735 (P55735 whole entry, looked up): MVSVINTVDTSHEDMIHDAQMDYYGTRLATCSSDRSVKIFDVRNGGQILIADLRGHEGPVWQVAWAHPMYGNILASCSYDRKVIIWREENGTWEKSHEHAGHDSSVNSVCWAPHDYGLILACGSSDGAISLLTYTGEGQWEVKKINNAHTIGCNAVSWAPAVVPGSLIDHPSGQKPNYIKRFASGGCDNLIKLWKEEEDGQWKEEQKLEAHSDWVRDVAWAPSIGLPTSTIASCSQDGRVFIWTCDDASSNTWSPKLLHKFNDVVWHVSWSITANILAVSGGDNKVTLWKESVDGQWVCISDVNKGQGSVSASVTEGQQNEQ
# Chain of UniProt Q13530 (Q13530 whole entry, looked up): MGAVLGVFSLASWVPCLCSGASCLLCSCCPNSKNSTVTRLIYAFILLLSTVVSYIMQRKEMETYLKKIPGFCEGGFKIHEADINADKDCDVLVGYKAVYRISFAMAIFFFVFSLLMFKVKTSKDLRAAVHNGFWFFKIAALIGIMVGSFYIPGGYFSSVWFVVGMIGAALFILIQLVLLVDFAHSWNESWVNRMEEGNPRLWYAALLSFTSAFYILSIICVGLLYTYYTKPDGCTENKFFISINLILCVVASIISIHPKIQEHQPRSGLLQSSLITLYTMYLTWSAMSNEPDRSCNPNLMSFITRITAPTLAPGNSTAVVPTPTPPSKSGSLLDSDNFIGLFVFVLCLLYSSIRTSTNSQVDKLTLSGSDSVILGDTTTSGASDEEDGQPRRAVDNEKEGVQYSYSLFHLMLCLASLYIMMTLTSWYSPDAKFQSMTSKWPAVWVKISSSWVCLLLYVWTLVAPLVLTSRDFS
# Chain of UniProt Q00765 (Q00765 whole entry, looked up): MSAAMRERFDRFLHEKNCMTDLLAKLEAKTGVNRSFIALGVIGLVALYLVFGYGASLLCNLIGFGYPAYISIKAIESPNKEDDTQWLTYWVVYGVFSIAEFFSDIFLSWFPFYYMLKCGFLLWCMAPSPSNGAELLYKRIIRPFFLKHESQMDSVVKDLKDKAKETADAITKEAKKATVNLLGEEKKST
# Chain of UniProt P11233 (P11233 whole entry, looked up): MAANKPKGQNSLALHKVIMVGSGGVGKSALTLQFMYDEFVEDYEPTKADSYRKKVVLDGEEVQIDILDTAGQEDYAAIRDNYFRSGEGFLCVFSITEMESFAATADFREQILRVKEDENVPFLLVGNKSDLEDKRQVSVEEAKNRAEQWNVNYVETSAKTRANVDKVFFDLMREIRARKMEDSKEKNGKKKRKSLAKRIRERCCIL
Target,log2 fold change [1],log2 fold change [2],log2 fold change [3],log2 fold change [4],log2 fold change [5]
REL isoform 2 (UniProt Q04864),0.017,0,-0.003,0.031,0.03
RPL36AL (UniProt Q969Q0),0.074,-0.049,-0.03,0.274,0.015
RPS18 (UniProt P62269),-0.009,0.046,0.024,-0.003,-0.075
RAE1 (UniProt P78406),-0.022,-0.081,-0.005,0.07,-0.022
RAB3IL1 (UniProt Q8TBN0),0.047,0.008,0.02,0.007,0.039
RBM8A (UniProt Q9Y5S9),0.066,0.01,-0.061,0.084,0.171
RPS6KA1 (UniProt Q15418),-0.073,-0.064,-0.045,0.015,-0.047
RTN4IP1 (UniProt Q8WWV3),0.028,-0.005,0.027,-0.119,0.076
RAD54L2 (UniProt Q9Y4B4),0.139,0.144,0.029,-0.131,0.147
SAMD4A (UniProt Q9UPU9),0.114,0.086,-0.01,-0.079,-0.03
SBF1 isoform 4 (UniProt O95248),-0.08,0.001,-0.094,0.092,0.072
SCO2 (UniProt O43819),0.026,0.002,0.037,0.011,-0.074
SEC13 isoform 3 (UniProt P55735),0.022,-0.013,-0.001,-0.029,0.191
RABL3 (UniProt Q5HYI8),-0.044,-0.021,0.004,0.017,0.03
RBBP7 isoform 2 (UniProt Q16576),-0.012,-0.009,-0.03,-0.01,-0.033
RNF181 (UniProt Q9P0P0),0.03,-0.145,-0.031,0.022,0.066
RAF1 isoform 2 (UniProt P04049),0.024,0.035,-0.104,-0.017,0.013
RPS6KA3 (UniProt P51812),-0.049,-0.031,-0.008,0.009,-0.061
RPS29 (UniProt P62273),0.047,-0.055,-0.071,0.328,0.398
RIOK2 (UniProt Q9BVS4),0.002,-0.018,0.009,-0.023,-0.022
SCCPDH (UniProt Q8NBX0),0.165,-0.144,0.038,-0.004,-0.164
RCAN1 (UniProt P53805),0.141,-0.074,-0.063,-0.026,0.026
REEP5 (UniProt Q00765),0.007,0.009,0.028,0.022,-0.092
RANBP2 (UniProt P49792),-0.019,-0.009,0.002,0.003,0.02
RFC5 (UniProt P40937),-0.024,0.018,0.041,0.034,0.027
RCC1 isoform 2 (UniProt P18754),0.023,0.026,-0.013,0.045,0.014

Target,log2 fold change [1],log2 fold change [2],log2 fold change [3],log2 fold change [4],log2 fold change [5]
RPL8 (UniProt P62917),-0.012,-0.036,-0.031,0.066,0.032
RDX (UniProt P35241),-0.029,-0.036,0.003,0.025,0.148
RASA2 (UniProt Q15283),-0.07,0.045,0.058,0.025,0.037
RALGAPA1 isoform 6 (UniProt Q6GYQ0),-0.041,-0.072,0.006,-0.063,-0.178
SEC24D isoform 2 (UniProt O94855),-0.003,0.006,-0.016,0.033,0.009
RPS26P11 (UniProt Q5JNZ5),-0.001,0.031,0.05,-0.033,-0.31 (active)
RAD17 (UniProt O75943),-0.031,-0.077,0.047,-0.066,0.002
RALGAPB (UniProt Q86X10),0.029,0.023,0.085,-0.026,0.006
SEH1L isoform 1 (UniProt Q96EE3),0.016,0.031,-0.045,-0.041,-0.028
ROCK1 (UniProt Q13464),0.019,0.027,0.023,-0.016,-0.008
RFC2 (UniProt P35250),-0.009,0.006,-0.008,0.043,-0.033
RBSN (UniProt Q9H1K0),0.031,0.076,0.087,0.117,-0.019
RDH10 (UniProt Q8IZV5),0.147,0.018,0.006,-0.051,-0.06
RAP1B (UniProt F5GZG1),-0.082,-0.124,0.023,-0.019,-0.282
RAD51C (UniProt O43502),-0.028,0.026,0.078,-0.029,-0.004
SAR1B (UniProt Q9Y6B6),-0.006,-0.007,-0.01,-0.068,0.052
RBM22 (UniProt Q9NW64),-0.073,0.012,0.036,0.072,0
SAR1A (UniProt Q9NR31),0.066,0.038,0.005,-0.116,-0.009
SCML2 (UniProt Q9UQR0),-0.036,0.062,-0.055,-0.032,0.02
RALA (UniProt P11233),-0.013,0.071,-0.008,-0.004,-0.225
S100A11 (UniProt P31949),0.029,-0.075,-0.002,-0.029,-0.005
RAP1GAP isoform 4 (UniProt P47736),0.019,-0.012,-0.019,-0.009,0.007
SAMHD1 (UniProt Q9Y3Z3),0.005,0.002,-0.018,0.051,-0.002
SERINC3 (UniProt Q13530),0.109,-0.016,0.028,-0.056,-0.175
RPL31 (UniProt P62899),0.016,0.013,-0.027,0.041,-0.022
RANBP6 (UniProt O60518),0.013,-0.047,0.046,0.074,0.005
